# Results reported in PubChem BioAssay AID604 (The Scripps Research Institute Molecular Screening Center, 2007).
# Screen size: about 60,000 compounds; about 210 (0.35%) were called active. The sample holds actives, similar compounds and a random draw of the others, so the mix is not that of the screen.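 Rule for the calls: active = inhibition above the screen-wide mean inhibition plus 3 SD (cut at about 18% in these data); inactive = the rest.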
# Biological target: Rho-associated protein kinase 2 (Homo sapiens) (UniProt O75116)
# Assay: ROCK2 enzymatic activity blockers – biochemical, high-throughput, luminescence, primary screen (AID 604);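 note: plate controls were DMSO wells for no effect and Y-27632 control wells after no-enzyme background subtraction for full effect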
# Conditions: purified ROCK2, Kinase-Glo ATP depletion luminescence; at 6 µM; stronger effect = higher value
# Sequence of Rho-associated protein kinase 2 (Homo sapiens) (O75116 whole entry, looked up): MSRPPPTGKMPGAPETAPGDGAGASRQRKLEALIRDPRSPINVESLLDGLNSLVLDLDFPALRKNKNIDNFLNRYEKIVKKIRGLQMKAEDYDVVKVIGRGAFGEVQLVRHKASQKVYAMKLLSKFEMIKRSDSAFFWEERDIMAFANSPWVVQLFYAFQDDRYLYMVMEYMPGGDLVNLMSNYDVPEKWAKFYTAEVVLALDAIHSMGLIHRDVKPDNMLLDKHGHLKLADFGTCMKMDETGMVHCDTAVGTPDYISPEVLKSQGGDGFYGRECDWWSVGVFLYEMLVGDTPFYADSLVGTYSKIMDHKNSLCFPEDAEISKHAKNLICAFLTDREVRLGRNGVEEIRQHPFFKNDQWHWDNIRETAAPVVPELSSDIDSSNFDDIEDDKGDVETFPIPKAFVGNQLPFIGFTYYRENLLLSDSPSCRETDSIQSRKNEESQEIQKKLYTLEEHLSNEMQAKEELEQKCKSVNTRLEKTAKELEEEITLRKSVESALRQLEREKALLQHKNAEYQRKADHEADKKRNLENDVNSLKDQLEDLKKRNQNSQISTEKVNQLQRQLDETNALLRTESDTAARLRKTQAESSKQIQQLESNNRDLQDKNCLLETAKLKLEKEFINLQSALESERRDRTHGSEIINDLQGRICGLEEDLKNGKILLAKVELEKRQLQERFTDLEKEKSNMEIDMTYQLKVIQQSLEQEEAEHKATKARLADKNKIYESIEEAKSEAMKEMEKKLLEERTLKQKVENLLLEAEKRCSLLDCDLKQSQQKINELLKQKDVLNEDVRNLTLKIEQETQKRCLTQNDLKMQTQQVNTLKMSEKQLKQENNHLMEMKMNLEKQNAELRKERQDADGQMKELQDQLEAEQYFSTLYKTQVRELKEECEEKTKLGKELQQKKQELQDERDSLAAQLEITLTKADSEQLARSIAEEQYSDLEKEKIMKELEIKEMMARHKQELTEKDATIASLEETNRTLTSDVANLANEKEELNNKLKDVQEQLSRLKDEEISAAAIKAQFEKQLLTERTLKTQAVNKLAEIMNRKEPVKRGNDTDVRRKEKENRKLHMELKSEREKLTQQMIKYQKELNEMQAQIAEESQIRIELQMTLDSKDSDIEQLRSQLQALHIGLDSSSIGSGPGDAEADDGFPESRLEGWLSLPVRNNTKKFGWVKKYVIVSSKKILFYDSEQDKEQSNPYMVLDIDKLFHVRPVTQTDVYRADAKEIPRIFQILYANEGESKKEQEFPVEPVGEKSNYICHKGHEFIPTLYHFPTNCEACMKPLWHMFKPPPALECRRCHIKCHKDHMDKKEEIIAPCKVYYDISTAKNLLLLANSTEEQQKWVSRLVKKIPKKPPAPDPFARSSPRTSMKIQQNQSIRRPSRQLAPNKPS
row,SMILES,inhibition
1,Cc1nn(Cc2ccc(Cl)c(Cl)c2)c(C)c1NC(=O)c1cc(C2CC2)on1,-8.2% (inactive)
2,Cc1cc(NC(=O)CSCc2nc(-c3cccc(Cl)c3)oc2C)no1,3.5% (inactive)
3,CCOC(=O)C1(c2ccccc2)NC(c2ccc(N(C)C)cc2)C2C(=O)N(C)C(=O)C21 (stereo not given),5.3% (inactive)
4,CCc1ccc2oc(-c3ccc(N)cc3)nc2c1,4.1% (inactive)
5,COc1ccccc1NC1=NC2(CCCC2)N=C(N)N1,-2% (inactive)
6,CCCOc1ccc(N2CC(C(=O)Nc3ccccn3)CC2=O)cc1 (stereo not given),2.5% (inactive)
7,O=C1c2oc3ccccc3c(=O)c2C(c2cccc(O)c2)N1c1ccccn1 (stereo not given),1% (inactive)
8,CC(C(=O)N1CCOCC1)N1c2cccc3cccc(c23)S1(=O)=O (stereo not given),11.3% (inactive)
9,COc1cc(N=Cc2c(O)[nH]c3ccccc23)cc(OC)c1OC,58.4% (active)
10,O=C(CSc1nnc2scc(-c3ccc(F)cc3)n12)NCc1ccco1,2.1% (inactive)
11,c1ccc2c(NCC3CCCO3)nc(-c3ccncc3)nc2c1 (stereo not given),5.5% (inactive)
12,O=c1c(F)cn(C2CCCO2)c(=O)n1Cc1ccccc1Cl (stereo not given),-7.2% (inactive)
13,Cc1noc(COc2ccccc2OCC(O)CNC(C)(C)C)n1 (stereo not given),1.2% (inactive)
14,COc1cc2c(cc1OC)C(c1ccncc1)CC(=O)N2 (stereo not given),9.6% (inactive)
15,Cc1ccc(S(=O)(=O)c2nc(NCCCn3ccnc3)sc2Cl)cc1,1.7% (inactive)
16,COC(=O)c1cc(OC)c(OC)cc1NC(=O)C1CCCO1 (stereo not given),5.6% (inactive)
17,Cc1cc(NC(=O)CCC(=O)N(c2cccc(F)c2)C(C(=O)NC2CCCC2)c2ccncc2)no1 (stereo not given),4% (inactive)
18,Cc1c(C(=O)N2CC(C)OC(C)C2)sc2nc(-c3ccccc3)cn12 (stereo not given),8.6% (inactive)
19,COC(=O)C(C)n1cnc2c(nnn2-c2cccc(Cl)c2)c1=O (stereo not given),7.7% (inactive)
20,Cc1ccc(C2c3c(oc4ccc(C)cc4c3=O)C(=O)N2CCCN2CCOCC2)cc1 (stereo not given),-2.1% (inactive)
21,Cc1cccc2cc(CN(Cc3nnnn3Cc3ccccc3)C3CCCC3)c(=O)[nH]c12,-0.6% (inactive)
22,COc1ccc(N2C(=O)CC(N3CCC(C(N)=O)CC3)C2=O)cc1 (stereo not given),-1.8% (inactive)

row,SMILES,inhibition
1,COc1cc(NS(=O)(=O)c2ccccc2)ccc1-n1nc(C)cc1C,10.8% (inactive)
2,Cc1cn(C2C=CC(CO)O2)c(=O)[nH]c1=O (stereo not given),6.1% (inactive)
3,COc1ccc(Cc2nnc(NS(=O)(=O)Cc3ccccc3)s2)cc1,-0.2% (inactive)
4,COC(=O)c1[nH]c2ccccc2c1NS(=O)(=O)c1ccc(OC)cc1OC,5.9% (inactive)
5,COc1ccc(-c2[nH]nc3c2C(c2ccncc2)C(C#N)=C(N)O3)cc1 (stereo not given),-0.8% (inactive)
6,CCOC(=O)Cc1csc(NC(=O)CN(C)S(=O)(=O)c2ccc3c(c2)CCC(=O)N3)n1,2.4% (inactive)
7,O=C(C(NS(=O)(=O)c1cccc2nsnc12)c1ccccc1)N1CCN(c2ccccn2)CC1 (stereo not given),6.9% (inactive)
8,CCOC(=O)C1=C(C)NC(C)=C(C(=O)OCC)C1c1ccccn1,-6.7% (inactive)
9,CCCn1cc(SCC(N)=O)c2ccccc21,4.9% (inactive)
10,CCc1nnc(NC(=O)CCC(=O)O)s1,-4.5% (inactive)
11,O=[n+]1c2c(n([O-])c3cc(Br)ccc31)CCC2,-5% (inactive)
12,CCc1c(C)nc(N2CCN(Cc3ccccc3)CC2)[nH]c1=O,-0.6% (inactive)
13,COc1ccc(-n2c(SCC(=O)Nc3ccc4c(c3)OCO4)nnc2C(C)N2CCCCC2)cc1 (stereo not given),1% (inactive)
14,Cc1cccc(NC(=O)CSc2nnc(CCCCCNC(=O)OC(C)(C)C)o2)c1C,3.8% (inactive)
15,Cc1cc(C)nc(SCc2ccccc2C#N)n1,6% (inactive)
16,COc1cccc(N(CC(=O)Nc2cccc(F)c2)S(C)(=O)=O)c1,-1.3% (inactive)
17,O=C(CSc1nnc(-c2cccnc2)n1Cc1ccco1)c1ccc(Cl)cc1,2.8% (inactive)
18,O=C(CN(Cc1ccccc1)C(=O)c1ccc2c(c1)OCCO2)NCc1ccc2c(c1)OCO2,5.9% (inactive)
19,CCCCC(=O)Nc1ccc2c(c1)C(=O)NC2=O,23.1% (active)
20,CC1CCCN(c2ccc(C(=O)NCCc3ccccc3)cn2)C1 (stereo not given),7.3% (inactive)
21,O=C(/C(=N\O)n1cncn1)c1ccc(Br)cc1Br,-2.8% (inactive)
22,O=P(c1ccc2c(c1)OCCO2)(N1CCOCC1)N1CCOCC1,-3.2% (inactive)

row,SMILES,inhibition
1,O=C(Nc1ccn(Cc2ccc(F)cc2)n1)c1ccncc1,18.1% (inactive)
2,O=C1C=C(NCCNc2c(F)c(F)c(CO)c(F)c2F)CCC1,1.5% (inactive)
3,CCOC(=O)c1csc(NC(=O)c2ccc(S(=O)(=O)N3CCCC3)cc2)n1,-1.1% (inactive)
4,O=C(c1ccco1)N1CCN(C(=O)C2c3ccccc3Oc3ccccc32)CC1,-3.5% (inactive)
5,Cc1cc(N=CC2=C(O)CCCC2=O)no1,4.3% (inactive)
6,Cc1occc1C(=O)N1CCCc2ccccc21,1% (inactive)
7,O=C(NCc1ccco1)c1cnn2c(C(F)(F)F)cc(-c3ccco3)nc12,12.9% (inactive)
8,O=C(Nc1ccccc1F)c1cc(S(=O)(=O)N2CCCCC2)cs1,9.5% (inactive)
9,COc1ccc(N2CC(C)Cn3c2nc2c3c(=O)n(Cc3ccccc3F)c(=O)n2C)c(OC)c1 (stereo not given),-0.2% (inactive)
10,CC(C)=C(NC(=O)c1ccco1)C(=O)NCCc1nc2ccccc2[nH]1,1.2% (inactive)
11,Cc1ccccc1CSCC(=O)NC(=O)NC(C)(C)C,4.6% (inactive)
12,COc1ccc(C(=O)Nc2c(N)nc(SCC(=O)N3CCC(C)CC3)[nH]c2=O)cc1OC,1.5% (inactive)
13,C=CCn1c(=S)[nH]c2nc3c(cc2c1=O)COC(C)(C)C3,8% (inactive)
14,CC(C)C1Cc2c(sc3c2c(=O)n(-c2ccccc2)c2nncn32)CO1 (stereo not given),5.5% (inactive)
15,COc1ccc(C2CC(c3ccc(C)cc3)Nc3nc(N)nn32)cc1 (stereo not given),-2.6% (inactive)
16,CCOC(=O)CSc1nnc(-c2cccc(Br)c2)o1,2.1% (inactive)
17,COc1ccc(OC)c2sc(NC(=O)C3COc4ccccc4O3)nc12 (stereo not given),-3.1% (inactive)
18,CCOc1ccc(CCNC(=O)C(CC)n2nc(C)n3c(cc4sccc43)c2=O)cc1OCC (stereo not given),-3.8% (inactive)
19,CSc1ccc(NC(=O)N2CC(C)OC(C)C2)cc1 (stereo not given),6.5% (inactive)
20,COc1ccc(OC)c(N=Cc2c(O)[nH]c3ccccc23)c1,12.3% (inactive)
21,CC(=O)c1ccc(NC(=O)N[C@@H](Cc2ccccc2)C(=O)O)cc1,-0.8% (inactive)
